# Bioassay records from PubChem.
# Shown are actives, neighbours in structure and some others; about 18% of the full set was active somewhere.
# TDP1 inh: blocks human tyrosyl-DNA phosphodiesterase 1; recombinant TDP1, AlphaScreen DNA substrate cleavage; Potency, µM (titrated, usually from 130 µM), usual class: inhibitors; 350,000 compounds, 0.28% hits; further: nearly all actives have a fitted effect of over 40% in size
#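 Recombinant E. coli-expressed Tdp1 (1 nM) preincubated with compound 15 min at RT, then 5'-biotin/3'-phosphotyrosine-FITC DNA substrate (15 nM) added for 5 min. AlphaScreen beads (10 ug/ml) added, 10 min RT; tyrosine-FITC cleavage read as signal loss.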
# DT40 TDP1 no CPT: qHTS for Inhibitors of human tyrosyl-DNA phosphodiesterase 1 (TDP1): qHTS in cells in absence of CPT; AID 686978, 2013; Potency, µM (top dose mostly 46.2 µM), most hits filed as inhibitors; 420,000 compounds, 15% hits; DT40 Tdp1-/- hTDP1 cells, no CPT, ATP luminescence, 48 h; further: nearly all actives have a fitted effect of over 55% in size
#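 Readout: luminescence from CellTiter-Glo after 30 min in the dark at RT. Cells: DT40 Tdp1-/- with stable hTDP1, 400/well. Exposure: compounds alone, ≥48 hr, 37 °C.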
# VDR inh: vitamin D3 receptor (human) inhibition; P11473; VDR-SRC2-3 peptide fluorescence polarization, 2 h; Potency, µM, actives largely listed as inhibitors; 400,000 compounds, 0.93% hits
#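 Signal is fluorescence polarization, reporting how far test compounds block the interaction of VDR with the SRC2-3 coregulator peptide after a 2 h room-temperature incubation.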
# PLK1 PBD inh: blocks phosphopeptide binding to human PLK1 polo-box domain. Plk1 PBD binding of FITC phosphopeptide, fluorescence polarization. AID 720504. 360,000 compounds, 2.8% hits. Potency, µM, actives largely listed as inhibitors. P53350; further: series mostly up to about 57 µM; nearly all actives have a fitted effect of over 65% in size
# DT40 TDP1 CPT: growth inhibition of DT40 Tdp1-/-;hTDP1 cells with camptothecin (screen for TDP1 inhibitors) | chicken DT40 Tdp1-/-;hTDP1 cells + 20 nM CPT, ATP luminescence, 48 h | Potency, µM (highest dose often 46.2 µM), hits mostly inhibitors | 420,000 compounds, 12% hits | AID 686979; further: nearly all actives have a fitted effect of over 55% in size
#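 Cell growth measured by CellTiter-Glo luminescence after a minimum 48 h, 37 C compound exposure with 20 nM CPT in Tdp1-knockout DT40 cells stably expressing hTDP1, seeded 400/well; qHTS titration format.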
# KAT2A inh: blocks human GCN5L2 histone acetyltransferase | GCN5L2 HAT assay, ThioGlo1 CoA-SH fluorescence | Potency, µM (titrated, usually from 58.9 µM), actives largely listed as inhibitors | 390,000 compounds, 0.21% hits | AID 504327
#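 Free CoA generated was detected with ThioGlo1 (50uM) fluorescence at Ex340nm/Em540nm, read immediately and after 20 min at room temperature. Enzyme, 20 nM in HEPES pH 7.5 buffer, saw compounds 15 min before adding 75uM H3(1-25) peptide and 70uM acetyl-CoA.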
# Hits are given with their value; - = inactive; ? = inconclusive; . = no result given; [ ] = another dose, or the depositor's remark. The call rests on the fitted dose curve; in most records, active means well fitted curve in the direction sought with a large enough effect; inconclusive means small, poorly fitted or top-dose-only effect, or another doubt; inactive means no such curve, though single readings can be large; an effect the other way counts as inactive or inconclusive.
SMILES,TDP1 inh,DT40 TDP1 no CPT,VDR inh,PLK1 PBD inh,DT40 TDP1 CPT,KAT2A inh
O=C(NCC1CCC2(CCN(Cc3cc4ccccc4o3)CC2)O1)c1ccccc1 (stereo unspecified),.,-,.,.,-[9.04 µM],.
COc1ccc(OC)c(C2CC(=O)c3c([nH]c(C(=O)OCc4ccc(C)cc4)c3C)C2)c1 (stereo unspecified),-[12.3 µM],0.65µM,-,.,4.6µM,-
O=c1c2ccccc2oc2ccc(-c3ccoc3)cc12,.,?,.,.,-,.
COc1ccc(OC)c(NC(=O)Cn2c(=O)c3cccn3c3ccccc32)c1,-,11.6µM,-,.,?,-
c1ccc(CC[n+]2ccncc2)cc1,.,-,.,.,-,.
CCOc1ccc2nc3c(cc2c1)CN(CCCO)C(=NCCOC)S3,-,15µM,-,11µM,?,-
CNc1ccccc(-c2ccc3ccccc3n2)c1=O,-,23µM,-,-,?,-
CCCNC(=O)C1(C)CCCN(Cc2ccc(C(=O)OCC)o2)C1 (stereo unspecified),.,?,.,-,?,.
CCc1cccc(C)c1NC(=O)CCOc1ccccc1,.,-,-,-,-,-
CCCSc1nsc(NC(=O)C(c2ccccc2)c2ccccc2)n1,-,29µM,-,-,18µM,-
O=c1[nH]c(CSc2nc3ccccc3[nH]2)nc2c1cnn2-c1ccccc1,-,20.6µM,-,-,25.9µM,-
CC(C)NC(=S)N/N=C/C1=CCC2CC1C2(C)C (stereo unspecified),-,?,-,-,?,-
O=C(N/N=C/c1cc([N+](=O)[O-])ccc1O)c1cc(-c2ccccc2)nc2ccccc12,-,5.8µM,-,-,5.8µM,-
Cc1ccccc1OCCn1cc(C(=O)O)c2ccccc21,-,-,-,-,-,-
COc1ccccc1-c1c(C(F)(F)F)oc2c(CN3CCCCC3C)c(O)ccc2c1=O (stereo unspecified),-[12.3 µM],-,-,.,?,-
CCOC(=O)c1ccccc1NC(=O)CN(c1ccc(OCC)cc1)S(C)(=O)=O,-,.,.,.,.,-
CCCCCCCCCCCCCCCC(=O)OCC(COP(=O)(O)OCC[N+](C)(C)C)OC(=O)CCCCCCCCCCCCCCC (stereo unspecified),.,.,-,.,.,-
COC(=O)c1c(N)[nH]c(C(=O)c2ccccc2)c1-c1ccccc1Br,.,16µM,.,-,?,.
O=C(O)c1ccc(O)c2ncccc12,.,.,.,.,.,-
Cc1cc(C(=O)N2CCCC(C(=O)c3ccc(Oc4ccccc4)cc3)C2)n[nH]1 (stereo unspecified),.,13µM,-,-,21µM,-
COc1ccc(-c2noc(-c3ccc(N4CCN(C)CC4)c([N+](=O)[O-])c3)n2)cc1OC,-,3.3µM,-,.,5.2µM,-
O=C1C(N2CCOCC2)=C(n2nnc3ccccc32)C(=O)c2ccccc21,-,3.3µM,-,-,2.3µM,-
COc1coc(C(O)C[N+](=O)[O-])cc1=O (stereo unspecified),-,?,-,-,29µM,-
CC(C)CNC(=O)c1cc(S(=O)(=O)N2CCOCC2)ccc1N1CCCC1,-,-,-,-,-,-
CC(C)(C)c1ccc(C(=O)O[C@H]2[C@H](Cc3ccccc3)NS(=O)(=O)[C@H]3C[C@@H]4C=C[C@]23O4)cc1,-,?,-,-,?,-
Cn1c(=O)n(C)c2cc(NS(=O)(=O)c3ccc4c(c3)CCCC4)ccc21,-,?,-,-,17.8µM,-
Cc1cc(C)c2oc(C(=O)Nc3ccc(S(=O)(=O)Nc4ncccn4)cc3)cc(=O)c2c1,-,-,-,.,-,-
